The values below come from PubChem BioAssay (NCI).

Compounds without any hit were thinned out: in the full panel of roughly 83,000, 20% have a hit.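 Testing used 96-well plates and a 48-hour single-concentration exposure. Example: -40 means 40% of the starting cells died.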 A number with no mark means an inactive call. Active and inactive are the calls of the source. The calls were made as follows: active = growth percent below 10; inactive = the rest.

Some test systems named below: SK-MEL-2 melanoma; EKVX NSCLC; SN12C renal; UO-31 renal; TK-10 renal; ACHN renal; CAKI-1 renal; A498 renal; CCRF-CEM leukemia; MOLT-4 leukemia.
Experiment in all cases: NCI-60 one-dose screen, 48 h (100 = growth as untreated, 0 = no growth, -100 = all killed)
Conditions in all cases: 10 µM unless noted

Regarding `CCCCCCCCNc1cccc2c1C(=O)c1ccccc1C2=O`, the growth in the assay with SK-MEL-2 melanoma was 108%; in the assay on EKVX NSCLC, 109%; in the assay on SN12C renal it was 97.6%; with UO-31 renal, 92.2%; with TK-10 renal it was 98.3%; in the assay with ACHN renal it was 111%. The growth was 98.3% in the assay on CAKI-1 renal, 81.1% in the assay with A498 renal, 112% in the assay with CCRF-CEM leukemia and 90.5% with MOLT-4 leukemia.

In the case of `CCCCN1CCCCn2c1nc1c2c(=O)n(C)c(=O)n1C`, the growth in the assay with SK-MEL-2 melanoma was 91.9%; with EKVX NSCLC, 105%; in the assay with SN12C renal, 102%; in the assay on UO-31 renal, 93.1%; with TK-10 renal, 103%; with ACHN renal, 107%. In addition, the growth in the assay with CAKI-1 renal was 95.5%; in the assay on A498 renal, 96.3%; with CCRF-CEM leukemia, 113%; with MOLT-4 leukemia, 96.6%.

As to `Cn1c(=O)c2c(nc(N3CCCC3)n2C)n(C)c1=O`, the growth is 97.4% in the assay with SK-MEL-2 melanoma; 98.9% in the assay on EKVX NSCLC; 102% in the assay with SN12C renal; 93.8% in the assay on UO-31 renal; 85.3% with TK-10 renal; 106% with ACHN renal. The growth was 93.8% in the assay with CAKI-1 renal, 81.9% in the assay with A498 renal, 105% in the assay with CCRF-CEM leukemia and 95.1% in the assay on MOLT-4 leukemia.

Take `CC1(C)CC[C@]2(CO)CC[C@]3(C)C(=CC[C@@H]4[C@@]5(C)CC[C@H](NCO)C(C)(C)[C@@H]5CC[C@]43C)[C@@H]2C1`: the growth in the assay with SK-MEL-2 melanoma was -38% (active); with EKVX NSCLC it was 41%; in the assay on SN12C renal it was -75.2% (active); in the assay with UO-31 renal, -58.9% (active); in the assay with TK-10 renal, 100%; in the assay with ACHN renal, -69.2% (active). The growth in the assay with CAKI-1 renal was -71.9% (active); in the assay with A498 renal, 84.2%; in the assay on CCRF-CEM leukemia, 0.708% (active); in the assay with MOLT-4 leukemia, -19.7% (active).

For the compound `NC1=C(C/C(N)=N\O)C(c2ccccc2Cl)c2c(ccc3ccccc23)O1` (stereo not given), the growth with SK-MEL-2 melanoma is 90.4%; with EKVX NSCLC, 80.9%; with SN12C renal, 91.3%; in the assay with UO-31 renal it was 58.6%; in the assay on TK-10 renal, 180%; with ACHN renal, 83%. The growth is 49.5% in the assay with CAKI-1 renal, 96.8% in the assay with A498 renal, 79.8% in the assay with CCRF-CEM leukemia and 76% in the assay with MOLT-4 leukemia.

As to `c1ccc2c(-c3nc(-c4c[nH]c5ncccc45)cs3)c[nH]c2c1`, the growth is 102% in the assay with SK-MEL-2 melanoma; 80.5% with EKVX NSCLC; 76.7% with SN12C renal; 52.5% in the assay on UO-31 renal; 120% in the assay on TK-10 renal; 97.3% with ACHN renal. Besides, the growth with CAKI-1 renal is 98.7%; with A498 renal, 91.8%; in the assay with CCRF-CEM leukemia, 75.4%; with MOLT-4 leukemia, 85.6%.

With `CC(c1ccccc1)N1C(=O)C(C2SC(=S)N(C(C)c3ccccc3)C2=O)SC1=S` (stereo not given), the growth with SK-MEL-2 melanoma is 101%; in the assay on EKVX NSCLC, 94.4%; in the assay on SN12C renal it was 85.5%; in the assay on UO-31 renal, 66.5%; in the assay on TK-10 renal, 106%; in the assay with ACHN renal, 74.4%. Also, the growth was 66.6% in the assay with CAKI-1 renal, 106% in the assay on A498 renal, 54.1% with CCRF-CEM leukemia and 78.8% in the assay with MOLT-4 leukemia.

As for `CCCC1CCCCN1C(=O)OCC(C)C` (stereo not given), the growth in the assay with SK-MEL-2 melanoma was 108%; with EKVX NSCLC, 104%; with SN12C renal, 102%; with UO-31 renal, 74.5%; with TK-10 renal, 107%; in the assay with ACHN renal it was 100%. Moreover, the growth in the assay on CAKI-1 renal is 90.2%; in the assay on A498 renal, 108%; in the assay on CCRF-CEM leukemia, 96.3%; in the assay on MOLT-4 leukemia, 95.3%.

For `CCc1ccccc1NC(=O)c1sc2nc3c(cc2c1N)CCCC3`, the growth in the assay on SK-MEL-2 melanoma is 31.8%; with EKVX NSCLC it was 72.9%; with SN12C renal it was 34.9%; in the assay on UO-31 renal, 48.9%; in the assay on TK-10 renal, 59.5%; in the assay with ACHN renal it was 48.2%. In addition, the growth is 45.6% in the assay with CAKI-1 renal, 6.65% (active) with A498 renal, 18.3% with CCRF-CEM leukemia and 25.4% in the assay with MOLT-4 leukemia.

For `CCN(CC)CCCCCNc1cc(OC(=O)c2ccccc2)cc2cccnc12`, the growth was 140% in the assay with SK-MEL-2 melanoma; 102% in the assay with EKVX NSCLC; 95% in the assay with SN12C renal; 92.5% with UO-31 renal; 145% in the assay on TK-10 renal; 96.6% in the assay on ACHN renal. In addition, the growth in the assay with CAKI-1 renal was 91%; with A498 renal, 81.1%; in the assay with CCRF-CEM leukemia it was 93.9%; with MOLT-4 leukemia, 55.4%.

For the compound `COc1ccc(C2(Cl)c3ccccc3N(c3ccccc3)c3ccccc32)cc1`, the growth was -39.9% (active) in the assay on SK-MEL-2 melanoma; 0.119% (active) in the assay with EKVX NSCLC; -1.51% (active) in the assay with SN12C renal; 7.46% (active) with UO-31 renal; 8.72% (active) in the assay on TK-10 renal; 4.85% (active) in the assay on ACHN renal. Moreover, the growth is 7.42% (active) in the assay with CAKI-1 renal, -26.5% (active) with A498 renal, 20.6% in the assay with CCRF-CEM leukemia and 12.7% in the assay on MOLT-4 leukemia.

For `CCC(c1ccc(OC)cc1)C(CC)c1ccc(O)c(CN2CCCCC2)c1` (stereo not given), the growth in the assay on SK-MEL-2 melanoma is 79.7%; in the assay on EKVX NSCLC, 64.6%; in the assay with SN12C renal, 66%; with UO-31 renal it was 39.6%; with TK-10 renal, 84.6%; in the assay with ACHN renal, 82.3%. Also, the growth with CAKI-1 renal was 61.6%; in the assay with A498 renal it was 72.8%; in the assay with CCRF-CEM leukemia, 68.7%; in the assay with MOLT-4 leukemia, 62.7%.

In the case of `Cn1c2c(c3ccc(Cl)cc31)-n1cccc1C2=O`, the growth is 84.6% in the assay on SK-MEL-2 melanoma; 86.4% in the assay on EKVX NSCLC; 74.5% in the assay on SN12C renal; 57.5% in the assay with UO-31 renal; 88.2% in the assay on TK-10 renal; 78.2% in the assay with ACHN renal. Besides, the growth was 83.2% in the assay with CAKI-1 renal, 89.6% in the assay on A498 renal, 85.7% with CCRF-CEM leukemia and 64.2% with MOLT-4 leukemia.
